TDP1 cell noCPT = qHTS for Inhibitors of human tyrosyl-DNA phosphodiesterase 1 (TDP1): qHTS in cells in absence of CPT | Potency, µM (titrated, usually from 46.2 µM), most hits filed as inhibitors | actives 15% (n = 420,000) | DT40 Tdp1-/- hTDP1 cells, no CPT, ATP luminescence, 48 h | AID 686978, 2013; also: nearly all actives have a fitted effect of over 55% in size
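No-CPT arm: Tdp1-/-;hTDP1 DT40 cells (400/well) plus compounds, incubated ≥48 hr at 37 °C. Readout CellTiter-Glo luminescence.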
HepG2 viability = qHTS for Inhibitors of TGF-b: Cytotox Counterscreen | HepG2 CAGA-GFP viability, ATP luminescence, 18 h | Potency, µM (doses to about 46.1 µM), hits mostly cytotoxic | actives 0.76% (n = 410,000) | AID 588856, 2011
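HepG2 CAGA-GFP cells (1000/well, DMEM with 1% FBS) received compound, then TGF-beta at 500 pg/mL final, and were incubated 18 hours at 37 degrees C. Viability was read by CellTiter-Glo luminescence. Media-only wells were set as complete cell-killing and DMSO as no toxicity.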
TDP1 cell CPT = qHTS for Inhibitors of human tyrosyl-DNA phosphodiesterase 1 (TDP1): qHTS in cells in presence of CPT; chicken DT40 Tdp1-/-;hTDP1 cells + 20 nM CPT, ATP luminescence, 48 h; Potency, µM (series often up to 46.2 µM), usual class: inhibitors; actives 12% (n = 420,000); AID 686979, 2013; also: nearly all actives have a fitted effect of over 55% in size
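Chicken DT40 Tdp1-/- cells complemented with human TDP1, 400 cells/well, exposed to compounds plus 20 nM camptothecin for at least 48 h at 37 C; viability read as ATP content by CellTiter-Glo luminescence.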
IL1B secr inh = qHTS for Inhibitors of Inflammasome Signaling: IL-1-beta AlphaLISA Primary Screen. AID 743279, 2014. THP-1 LPS/ATP IL-1B secretion, AlphaLISA, 16 h; stronger effect = lower value. actives 4.7% (n = 360,000). activity change, % at 57.5 µM; in the data active = activity change below about -50%; inconclusive = mostly about -30% to -49%
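Secreted IL-1B measured by AlphaLISA bead assay after 16 h compound exposure of THP-1 cells; compounds (final up to 57.5 uM) added 1 h before LPS (250 ng/mL) and ATP (1.25 mM) stimulation; lower signal means less secretion.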
TGFb SMAD3 inh = qHTS for Inhibitors of TGF-b; HepG2 CAGA-GFP TGF-b/SMAD3 reporter, GFP fluorescence, 18 h; TGF-beta stimulated, 500 pg/mL final; AID 588855, 2011; actives 1.2% (n = 410,000); Potency, µM (doses to about 46.1 µM), actives largely listed as inhibitors; also: nearly all actives have a fitted effect of over 65% in size
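HEPG2 CAGA-GFP, 1000 cells/well; 2 h settle, 37 C; cpd via pin tool; TGF-b 500 pg/mL final; 18 h, 37 C; GFP imaging ex488/em500-530; %Activity normalised to -TGF-b and +DMSO controls; CRC fit, curve class.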
TDP1 inh = qHTS Assay for Inhibitors of Tyrosyl-DNA Phosphodiesterase (TDP1); Tyrosyl-DNA phosphodiesterase 1 (Homo sapiens), Q9NUW8; recombinant TDP1, AlphaScreen DNA substrate cleavage; Potency, µM (titrated, usually from 130 µM), most hits filed as inhibitors; actives 0.28% (n = 350,000); also: nearly all actives have a fitted effect of over 40% in size
Target sequence (Q9NUW8 whole entry, looked up): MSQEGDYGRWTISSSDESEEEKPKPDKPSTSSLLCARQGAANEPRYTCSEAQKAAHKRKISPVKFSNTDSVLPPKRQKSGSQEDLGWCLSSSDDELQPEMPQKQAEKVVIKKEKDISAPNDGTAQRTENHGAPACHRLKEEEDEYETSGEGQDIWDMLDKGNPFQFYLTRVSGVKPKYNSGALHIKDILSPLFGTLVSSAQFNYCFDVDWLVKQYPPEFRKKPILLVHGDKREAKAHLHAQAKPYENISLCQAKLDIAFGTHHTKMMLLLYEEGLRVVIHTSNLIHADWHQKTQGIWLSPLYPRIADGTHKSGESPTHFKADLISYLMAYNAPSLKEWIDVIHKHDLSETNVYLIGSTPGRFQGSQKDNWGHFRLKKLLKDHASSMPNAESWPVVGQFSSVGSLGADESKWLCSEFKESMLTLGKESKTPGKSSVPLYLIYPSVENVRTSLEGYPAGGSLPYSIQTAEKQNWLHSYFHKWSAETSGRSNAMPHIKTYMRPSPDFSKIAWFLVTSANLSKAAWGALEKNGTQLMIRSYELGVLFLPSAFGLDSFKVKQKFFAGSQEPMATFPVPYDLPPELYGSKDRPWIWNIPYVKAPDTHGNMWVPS
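AlphaScreen read-out: signal falls as enzyme removes the 3' tyrosine-FITC from a 5'-biotinylated DNA oligo (15 nM, 5 min, RT). Enzyme was E. coli-made recombinant Tdp1 at 1 nM, exposed to compound for 15 min beforehand; beads 10 ug/ml, 10 min.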
Large screens that a line does not name were inactive. Rows were chosen to be rich in hits. Some 19% of all compounds tested hit in one or more screens of this group. Unless noted, calls follow the shape of the dose curve; as a rule, active = well fitted curve in the direction sought with a large enough effect; inconclusive = small, poorly fitted or top-dose-only effect, or another doubt; inactive = no such curve, though single readings can be large; an effect the other way counts as inactive or inconclusive.

Cn1c(O)c(N=NC(=O)CNC(=O)c2ccccc2)c2ccccc21	none (no result: TDP1 inh)
Cc1ccc(S(=O)(=O)CC(=O)Nc2nc3c(C)cc(C)cc3s2)cc1	TDP1 cell noCPT inconclusive, TDP1 cell CPT inconclusive, TGFb SMAD3 inh inconclusive (no result: IL1B secr inh)
COc1cc(CNC2CCCC2)cc(Br)c1OCC(=O)Nc1ccccc1C	none
CCOc1ccc(CCNC(=O)c2cccs2)cc1OCC	TDP1 cell noCPT inconclusive
CCOC(=O)c1ccc(NC(=O)CCc2c(C)n(CC)c3cc(-c4ccccc4OC)nn3c2=O)cc1	none (no result: IL1B secr inh)
COCCC(=O)N1CCC(Oc2ccc(C(=O)NCc3cccc(C)n3)cc2)CC1	none
CC(C)CCOc1cccc(OCC(=O)Nc2ccncc2)c1	TDP1 cell noCPT 13µM, TDP1 cell CPT inconclusive
Cc1ccc2sc(N(CCCN(C)C)C(=O)c3ccc(S(=O)(=O)N(C)C)cc3)nc2c1C	none
CC(=O)Nc1ccc(Sc2ccccc2C(=O)Nc2ccc(F)cc2)cn1	TDP1 cell noCPT 18µM, TDP1 cell CPT inconclusive
CC(=O)Nc1nc2ccccc2n1Cc1ccccc1C	TDP1 cell noCPT 13µM, TDP1 cell CPT 9.2µM, IL1B secr inh inconclusive, TGFb SMAD3 inh inconclusive
CC1(C)CC2CC(C)(CN2C(=O)c2ccc([N+](=O)[O-])cc2)C1 (configuration not stated)	TDP1 cell noCPT inconclusive, TDP1 cell CPT 21µM, TDP1 inh inconclusive
Cc1cc(N/N=C/c2cccc(Br)c2)nc2ccccc12	none
CN(C)c1ncc2nc(CCc3ccccc3)c(=O)n(-c3ccccc3)c2n1	none (no result: HepG2 viability, IL1B secr inh, TGFb SMAD3 inh, TDP1 inh)
CCc1nn2c(=O)cc(COC(=O)c3ccccc3NC(=O)COc3ccc(C)c(C)c3)nc2s1	TDP1 cell noCPT 6.5µM, TDP1 cell CPT 5.2µM (no result: IL1B secr inh)
O=C(Cc1ccc(-n2cccc2)cc1)NCc1cccs1	TDP1 cell noCPT 1µM, TDP1 cell CPT 0.82µM, TGFb SMAD3 inh inconclusive
Cc1ccc2c(c1)C1(SC(C)C(=O)N1c1ccc(Cl)cc1)C(=O)N2 (configuration not stated)	TDP1 cell noCPT 4.1µM, TDP1 cell CPT 6.5µM (no result: TDP1 inh)
NS(=O)(=O)c1ccc(CCNC(=O)c2ccccc2OCc2ccc(F)cc2)cc1	TDP1 cell noCPT inconclusive (no result: TDP1 inh)
CN1C(=O)c2ccccc2C(C(=O)O)C1c1cccc(F)c1 (configuration not stated)	TDP1 cell noCPT 26µM, TDP1 cell CPT inconclusive
CCc1c(C)sc(NC(=S)N2CCN(CC)CC2)c1C(=O)OC	TDP1 cell noCPT inconclusive, TDP1 cell CPT inconclusive, IL1B secr inh -56.1
Cc1ccc2cc(C#N)c(SCC(=O)N3CCCc4ccccc43)nc2c1C	TDP1 cell noCPT 8.2µM, TDP1 cell CPT 20.6µM
Cc1cc(N2CCN(C)CC2)nc2ccc(NC(=O)CCC(=O)NCCC(C)C)cc12	none
Cc1ccc(N(C)S(=O)(=O)c2nnc(NC(=O)CC(C)C)s2)cc1	none (no result: IL1B secr inh)
O=C(COc1ccc(Nc2ccccc2)cc1)Nc1ccncc1	TDP1 cell noCPT 16µM, TDP1 cell CPT inconclusive, IL1B secr inh inconclusive (no result: TDP1 inh)
Cc1cc(C)c(Cn2c(C)c(CNCCCc3ccccc3)c(C(=O)O)c2C)c(C)c1	TDP1 cell noCPT 23µM, TDP1 cell CPT inconclusive (no result: IL1B secr inh)
O=C(Nc1ccc(F)cc1F)N1CCCC(c2nc(-c3ccc(F)cc3)no2)C1 (configuration not stated)	TDP1 cell noCPT inconclusive, TDP1 cell CPT 18µM
C=CCOC(=O)C1=C[C@@H](c2ccc(Br)cc2)[C@H](CCCO)[C@@H](OCC)O1	TDP1 cell noCPT inconclusive, TDP1 cell CPT inconclusive
CCc1cc(C(=O)NCc2c(C)ncc3c2CCN(C(=O)C2=CCCC2)C3)no1	none (no result: HepG2 viability, IL1B secr inh, TGFb SMAD3 inh, TDP1 inh)
COCCn1c(=O)c(C)nc2cnc(Oc3cccc(Cl)c3)nc21	none (no result: HepG2 viability, IL1B secr inh, TGFb SMAD3 inh, TDP1 inh)
CCc1ccc(C2c3c(-c4cc(C)ccc4O)n[nH]c3C(=O)N2CCO)cc1 (configuration not stated)	TDP1 cell noCPT inconclusive, TDP1 cell CPT inconclusive (no result: IL1B secr inh)
CC1CCC(NC(=O)c2ccc(NC(=O)CC3SC(N4CCCC4)=NC3=O)cc2)CC1 (configuration not stated)	TDP1 cell noCPT inconclusive, TDP1 cell CPT inconclusive
O=C(NNC(=S)Nc1ccc(Cl)cc1Cl)c1ccncc1	TDP1 cell noCPT 16µM, TGFb SMAD3 inh inconclusive
CN(C)C(=O)Nc1ccc(Oc2ccc(Cl)cc2)cc1	none (no result: TDP1 cell noCPT, HepG2 viability, TDP1 cell CPT, IL1B secr inh, TGFb SMAD3 inh)
CCOc1ccc(-n2c(=O)c3c4c(sc3n(Cc3cccc(C)c3)c2=O)CCCC4)cc1	none (no result: IL1B secr inh)
O=C(c1ccc(COc2ccccc2Br)cc1)N1CCCCC1	TDP1 cell noCPT 16µM, TDP1 cell CPT 15µM, IL1B secr inh -58

Source: PubChem BioAssay
